# According to PubChem BioAssay AID360 (National Center for Advancing Translational Sciences (NCATS), 2006):
# Among all 48,000 compounds or so, about 550 (1.1%) were called active. Another 4% or so got no clear call; they are omitted. This is one part of a sample in which actives are shown more often than they occur. No stated cut-off is given here; in the data, active means potency below about 15 µM; inconclusive means mostly about 16 µM to 33 µM; inactive means weaker than that.
# Target: Lysosomal acid glucosylceramidase (Homo sapiens) (UniProt P04062)
# Sequence (P04062 whole entry, looked up): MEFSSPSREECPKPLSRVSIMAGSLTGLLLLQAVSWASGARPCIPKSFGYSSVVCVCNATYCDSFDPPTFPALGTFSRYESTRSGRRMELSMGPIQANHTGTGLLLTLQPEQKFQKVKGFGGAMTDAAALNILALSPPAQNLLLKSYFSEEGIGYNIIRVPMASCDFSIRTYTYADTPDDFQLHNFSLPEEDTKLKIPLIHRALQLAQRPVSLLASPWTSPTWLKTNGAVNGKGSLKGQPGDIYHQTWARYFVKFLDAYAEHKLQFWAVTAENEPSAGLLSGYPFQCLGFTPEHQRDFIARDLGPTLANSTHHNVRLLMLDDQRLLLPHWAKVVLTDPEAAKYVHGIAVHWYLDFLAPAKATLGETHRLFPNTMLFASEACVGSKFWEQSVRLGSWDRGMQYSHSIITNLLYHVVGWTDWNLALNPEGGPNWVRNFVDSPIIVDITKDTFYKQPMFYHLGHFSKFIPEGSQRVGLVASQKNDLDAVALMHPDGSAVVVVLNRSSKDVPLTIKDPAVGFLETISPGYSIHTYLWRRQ
# Experiment: Glucocerebrosidase;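 further: the screen sought inhibitors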
# Details: purified enzyme, resorufin glucoside fluorescence (screen aimed at inhibitors), 20 min
# Description: NCGC Assay Overview: Beta-glucocerebrosidase catalyzes the hydrolysis of beta-glucocerebroside to glucose and ceramide. The inherited deficiency of beta-glucocerebrosidase results in Gaucher disease, which is characterized by a wide variety of symptoms including hepatosplenomegaly, anemia, thrombocytopenia, bony lesions and bone marrow infiltration with characteristic storage cells, known as Gaucher cells. There are also forms of the disorder affecting the central nervous system. Patients with the same genotypes can manifest with diverse clinical presentations and it is believed that improper folding and trafficking of beta-glucocerbrosidase may contribute to the phenotypes observed. Low molecular weight molecules, acting as chaperones, may potentially restore trafficking of misfolded beta-glucocerebrosidase from the endoplasmic reticulum to the lysosomes, thereby enhancing functional lysosomal beta-glucocerebrosidase activity. Using normal beta-glucocerebrosidase, an assay was developed to screen for small molecule inhibitors that could potentially act as molecular chaperones on the mutant forms [developed with NIH investigator Dr. Ellen Sidransky's laboratory]. Two pro-fluorescent substrates were chosen for two screens against a small molecule library. One beta-glucocerebrosidase assay used Resorufin beta-D-Glucopyranoside (Marker Gene Technology Inc.), generating a red fluorescent product. The second assay used Fluorescein di-beta-D-Glucopyranoside, generating a blue fluorescent product. […] The IC50 values of Conduritol B Epoxide, a known glucocerebrosidase inhibitor, were determined to be 87.5 uM and 117 uM, respectively. The use of two difference pro-fluorescent substrates in the screens helped to eliminate false positives. All compounds were screened in a titration series resulting in AC50s (e.g., IC50s or EC50s).
# NCGC Assay Protocol Summary: Both enzyme and substrate were diluted in buffer composed of 50mM citric acid/KH2PO4, 10mM sodium taurocholate and 0.01% tween-20 at pH 5.9. The final concentration of the enzyme was 0.2 nM in both assays. The compound library was titrated in 7 to 15 concentrations for the primary screens with a final concentration ranging from 0.6 nM to 50 uM. This particular assay protocol is for the "red" substrate, and it was performed in 1536-well plate format as follows: Red fluorescence substrate assay: 2 uL enzyme 23 nL compound 1 uL substrate (final concentration of 30 uM) Incubate at room temperature (RT) for 20 minutes Read the plate in Viewlux plate reader (Ex=548(7) and Em=600(10)).
# Potency means the concentration at half of the fitted maximal effect.
row,SMILES,Potency
1,CCC(=O)Nc1ccc(C(=O)CSc2nnc(CNc3ccc(Cl)cc3)o2)cc1OC,> 76.9 µM (inactive)
2,CCn1c(COc2ccccc2)nnc1SCC(=O)Nc1ccc2c(c1)OCCO2,> 76.9 µM (inactive)
3,CC(C)(C)NC(=O)Cn1nnc(-c2ccccc2Cl)n1,15.2 µM (active)
4,COc1ccc2nc(NC3=NCN(CC4CCCO4)CN3)nc(C)c2c1 (stereo not given),> 76.9 µM (inactive)
5,O=C(NCCCN1CCOCC1)c1cc(-c2ccc(Cl)cc2)on1,> 76.9 µM (inactive)
6,Fc1ccc(OCc2nn3c(Cn4nnc5ccccc54)nnc3s2)cc1,> 76.9 µM (inactive)
7,CCOC(=O)c1c(C)nc(-c2ccccc2)nc1NC(=O)C(C)C,> 76.9 µM (inactive)
8,CCOC(=O)CNC(=O)CSc1nnc(COc2ccc(Cl)cc2)n1CC,> 76.9 µM (inactive)
9,Cc1cc(C)c2c(n1)nn1c(N3CCOCC3)cc(C)nc21,> 76.9 µM (inactive)
10,COC(=O)c1ccc2c(=O)n(CC3CCCO3)c(=S)[nH]c2c1 (stereo not given),> 76.9 µM (inactive)
11,CC(Oc1ccc(Cl)cc1)C(=O)Nc1ncccn1 (stereo not given),> 76.9 µM (inactive)
12,Cc1noc(C)c1COC(=O)Cn1c(C)nc2ccccc21,> 76.9 µM (inactive)
13,O=C(NC1CCCCC1)c1ccc2c(=O)n(CC3CCCO3)c(=O)[nH]c2c1 (stereo not given),6.37 µM (active)
14,O=C(Cn1c(-c2ccc(Cl)cc2)noc1=O)N1CCN(c2ccccc2F)CC1,> 76.9 µM (inactive)
15,CCOc1ccccc1C1C(C(=O)OC)=CN(C)C=C1C(=O)OC,> 76.9 µM (inactive)
16,Cc1cc(C)n(-c2nc(SCC(=O)N3CCCC3)c3c4c(sc3n2)CCCC4)n1,> 76.9 µM (inactive)
17,CCCn1c(SCC(=O)Nc2c(C)cccc2C)nnc1C(C)C,> 76.9 µM (inactive)
18,O=C(OCC(O)C(O)COC(=O)c1ccccc1)c1ccccc1 (stereo not given),> 76.9 µM (inactive)
19,Cc1ccc(-c2noc(CN3CCN(Cc4ccccc4)CC3)n2)cc1,> 76.9 µM (inactive)
20,Cc1ccc(NC(=O)NCC(c2cccnc2)N2CCOCC2)cc1 (stereo not given),> 76.9 µM (inactive)
21,CCOc1nc(-c2ccc(OC)cc2)ccc1-c1noc(-c2cc(OC)c(OC)c(OC)c2)n1,6.96 µM (active)
22,CCc1nnc(NC(=O)C2CCCN2S(=O)(=O)c2ccccc2)s1 (stereo not given),> 76.9 µM (inactive)
23,CCc1nnc(NS(=O)(=O)c2ccc(NS(=O)(=O)c3ccccc3)cc2)s1,> 76.9 µM (inactive)

row,SMILES,Potency
1,O=c1cc(Cn2nnc(-c3ccc(Cl)cc3)n2)nc2sccn12,> 76.9 µM (inactive)
2,O=C(CSc1nnc(-c2cnccn2)n1Cc1ccco1)c1ccc(Cl)c(Cl)c1,> 76.9 µM (inactive)
3,CCCCN(C)C(=O)C1CCN(Cc2ccccn2)CC1,> 76.9 µM (inactive)
4,O=C(C1=C(O)C(=O)N(Cc2ccccc2)C1c1cccnc1)c1ccco1 (stereo not given),> 76.9 µM (inactive)
5,COc1ccc(C(CNC(=O)c2cccnc2SC)N2CCOCC2)cc1 (stereo not given),15 µM (active)
6,COCc1nnc(NC(=O)CS(=O)(=O)Cc2ccccc2)s1,> 76.9 µM (inactive)
7,CC(C)N(C(=O)COC(=O)c1ccccc1C(=O)N1CCN(c2ccc(F)cc2)CC1)C(C)C,> 76.9 µM (inactive)
8,O=C(Cn1c(=O)sc2ccccc21)Nc1ccc2c(c1)OCCO2,> 76.9 µM (inactive)
9,Cc1ccc(NC(=O)Cn2nc(C)c3ccccc3c2=O)c(C)c1,> 76.9 µM (inactive)
10,Cc1nc2nc(COc3ccccc3)[nH]n2c(=O)c1C,> 76.9 µM (inactive)
11,CCN(CC)CCN1C(=O)C(=O)/C(=C(/O)c2ccc(OC)c(OC)c2)C1c1ccccn1 (stereo not given),> 76.9 µM (inactive)
12,Cc1nc(SCC(=O)Nc2cc(C)on2)c2c(C)c(C)sc2n1,> 76.9 µM (inactive)
13,c1ccc(CCc2nc(-c3ccncc3)no2)cc1,> 76.9 µM (inactive)
14,Cc1ccc(C(C(=O)NCc2ccco2)N(CC2CCCO2)C(=O)Cn2nnc3ccccc32)cc1 (stereo not given),> 76.9 µM (inactive)
15,CN1CCN(c2nc3c(c(=O)[nH]c(=O)n3C)n2Cc2cccc3ccccc23)CC1,> 76.9 µM (inactive)
16,COC(=O)c1cc(NC(=O)CN2CCC(C(N)=O)(N3CCCCC3)CC2)cc(C(=O)OC)c1,> 76.9 µM (inactive)
17,O=C(Cn1nnc(-c2ccccc2)n1)NCc1ccccc1,> 76.9 µM (inactive)
18,CC(C)c1nc2oc3c(N4CCN(C)CC4)ncnc3c2c2c1CCC2,8.51 µM (active)
19,COc1ccc(C(c2nnnn2Cc2cccs2)N2CCN(c3ccccc3)CC2)cc1OC (stereo not given),> 76.9 µM (inactive)
20,COc1ccc(-n2c(C)nc3c(cnn3-c3ccccc3)c2=O)cc1,> 76.9 µM (inactive)
21,CC(=O)N1CCN(c2ccc(NCc3ccc(C(C)C)cc3)cc2)CC1,7.71 µM (active)
22,CC(C)N(C(=O)Cn1c(SCC(=O)N2CCN(c3ccccc3)CC2)nc2ccccc21)C(C)C,> 76.9 µM (inactive)
